Data published in PubChem BioAssay (NCATS).

Experiment: High-throughput drug toxicity screening in the BPDCN cell line Gen2.2 (AID 1224824);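 note: cells exposed to compounds for 48 h before reading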
Conditions: Gen2.2 BPDCN cells; at 45.8 µM (top of the series) unless noted
In short: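 CellTiter-Glo luminescence read after 48 h compound exposure at 37 C defines viability; percent activity set with DMSO as 100% and bortezomib (9.2 uM final) as 0%. 500 exponentially growing cells per well, RPMI plus 10% FBS.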

With CCCc1nc(C)c2c(=O)[nH]c(-c3cc(S(=O)(=O)N4CCN(CC)CC4)ccc3OCC)nn12 as the compound, how does the cell viability, % of control (lower = more cytotoxic) read?
The cell viability, % of control (lower = more cytotoxic) was 5.18%.

For O[C@@H](CNC[C@H](O)[C@H]1CCc2cc(F)ccc2O1)[C@@H]1CCc2cc(F)ccc2O1, which cell viability, % of control (lower = more cytotoxic) is on record?
The cell viability, % of control (lower = more cytotoxic) was 4.81%.

For CN1CCN(c2c(F)cc3c(=O)c(C(=O)O)cn(CCF)c3c2F)CC1, which cell viability, % of control (lower = more cytotoxic) is on record?
Its cell viability, % of control (lower = more cytotoxic) is 140%.

For CS(=O)(=O)c1ccc([C@@H](O)[C@@H](CO)NC(=O)C(Cl)Cl)cc1, which cell viability, % of control (lower = more cytotoxic) is on record?
Its cell viability, % of control (lower = more cytotoxic) is 94.5%.

With N[C@@H](Cc1ccc(O)c(O)c1)C(=O)O as the compound, how does the cell viability, % of control (lower = more cytotoxic) read?
Its cell viability, % of control (lower = more cytotoxic) is 94.2%.

For CC(C)NCC(O)c1ccc(NS(C)(=O)=O)cc1 (stereo not given), which cell viability, % of control (lower = more cytotoxic) is on record?
The cell viability, % of control (lower = more cytotoxic) was 203%.

Which cell viability, % of control (lower = more cytotoxic) does the source give for CNNCc1ccc(C(=O)NC(C)C)cc1 here?
Its cell viability, % of control (lower = more cytotoxic) is 284%.

Which cell viability, % of control (lower = more cytotoxic) does the source give for CC(=O)CC(c1ccccc1)c1c(O)c2ccccc2oc1=O (stereo not given) here?
Its cell viability, % of control (lower = more cytotoxic) is 66.7%.

With O=C(O)c1cc(=O)[nH]c(=O)[nH]1 as the compound, how does the cell viability, % of control (lower = more cytotoxic) read?
The cell viability, % of control (lower = more cytotoxic) was 184%.

Which cell viability, % of control (lower = more cytotoxic) does the source give for COc1ccc(C(=O)CC(=O)c2ccc(C(C)(C)C)cc2)cc1 here?
The cell viability, % of control (lower = more cytotoxic) was 5.71%.

For CCN(CC)CC#CCOC(=O)C(O)(c1ccccc1)C1CCCCC1 (stereo not given), which cell viability, % of control (lower = more cytotoxic) is on record?
The cell viability, % of control (lower = more cytotoxic) was 205%.

With CN(CCOc1ccc(CC2SC(=O)NC2=O)cc1)c1ccccn1 (stereo not given) as the compound, how does the cell viability, % of control (lower = more cytotoxic) read?
The cell viability, % of control (lower = more cytotoxic) was 101%.

Which cell viability, % of control (lower = more cytotoxic) does the source give for C[C@@H]1C[C@H]2[C@@H]3CCC4=CC(=O)C=C[C@]4(C)[C@@]3(Cl)[C@@H](O)C[C@]2(C)[C@@]1(OC(=O)c1ccco1)C(=O)CCl here?
The cell viability, % of control (lower = more cytotoxic) was 4.47%.

With COCCCOc1cc(C[C@@H](C[C@H](N)[C@@H](O)C[C@H](C(=O)NCC(C)(C)C(N)=O)C(C)C)C(C)C)ccc1OC as the compound, how does the cell viability, % of control (lower = more cytotoxic) read?
The cell viability, % of control (lower = more cytotoxic) was 148%.

With CC(C)(C)C(=O)OCOP(=O)(COCCn1cnc2c(N)ncnc21)OCOC(=O)C(C)(C)C as the compound, how does the cell viability, % of control (lower = more cytotoxic) read?
The cell viability, % of control (lower = more cytotoxic) was 3.53%.

With NC(=O)c1cccnc1 as the compound, how does the cell viability, % of control (lower = more cytotoxic) read?
Its cell viability, % of control (lower = more cytotoxic) is 114%.

Which cell viability, % of control (lower = more cytotoxic) does the source give for O=S(=O)(c1cccc2cnccc12)N1CCCNCC1 here?
Its cell viability, % of control (lower = more cytotoxic) is 21.4%.

For Oc1c(Cl)cc(Cl)c2cccnc12, which cell viability, % of control (lower = more cytotoxic) is on record?
Its cell viability, % of control (lower = more cytotoxic) is 10.5%.

Experiment: High-throughput drug toxicity screening in the BPDCN cell line Cal-1 (AID 1224825)
Conditions: Cal-1 BPDCN cell viability, qHTS; at 45.8 µM (top of the series) unless noted
In short: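 500 Cal-1 cells/well, RPMI + glutamine + 10% FBS (phenol red-free); cpd added by pin tool; 48 h, 37C, 5% CO2; CTG 15 min RT, lumi read. Normalised: DMSO 100%, bortezomib 9.2 uM 0%.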

For CC(C)OC(=O)C(C(=O)OC(C)C)=C1SC=CS1, which viability (% of control) is on record?
The viability (% of control) was 94.2%.

Which viability (% of control) does the source give for CCOC(=O)[C@H](CCc1ccccc1)N[C@H]1CCc2ccccc2N(CC(=O)O)C1=O here?
The viability (% of control) was 22.3%.

With S=P(N1CC1)(N1CC1)N1CC1 as the compound, how does the viability (% of control) read?
Its viability (% of control) is 27.1%.

With Nc1nc(F)nc2c1ncn2[C@@H]1O[C@H](CO)[C@@H](O)[C@@H]1O as the compound, how does the viability (% of control) read?
The viability (% of control) was 3.53%.

Which viability (% of control) does the source give for CNS(=O)(=O)CCc1ccc2[nH]cc(C3CCN(C)CC3)c2c1 here?
The viability (% of control) was 23.9%.

Which viability (% of control) does the source give for CC1CC2C3CCC4=CC(=O)C=C[C@]4(C)[C@@]3(F)[C@@H](O)C[C@]2(C)[C@@]1(O)C(=O)CO (stereo not given in full) here?
Its viability (% of control) is 56.6%.

With Nc1nc(=S)c2[nH]cnc2[nH]1 as the compound, how does the viability (% of control) read?
The viability (% of control) was 7.77%.

Which viability (% of control) does the source give for Cc1nnc(NS(=O)(=O)c2ccc(N)cc2)s1 here?
Its viability (% of control) is 13.2%.

Which viability (% of control) does the source give for Cc1c(-c2ccc(O)cc2)n(Cc2ccc(OCCN3CCCCCC3)cc2)c2ccc(O)cc12 here?
The viability (% of control) was 121%.

With O=S(=O)(O)CCS as the compound, how does the viability (% of control) read?
The viability (% of control) was 32.1%.

Which viability (% of control) does the source give for CCCCc1oc2ccc(NS(C)(=O)=O)cc2c1C(=O)c1ccc(OCCCN(CCCC)CCCC)cc1 here?
The viability (% of control) was 4.81%.

For COc1cc([C@@H]2c3cc4c(cc3[C@H](O)[C@H]3COC(=O)[C@H]23)OCO4)cc(OC)c1OC, which viability (% of control) is on record?
Its viability (% of control) is 8.85%.

With O=C(NCC1CN(c2ccc(N3CCOCC3=O)cc2)C(=O)O1)c1ccc(Cl)s1 (stereo not given) as the compound, how does the viability (% of control) read?
Its viability (% of control) is 48.9%.

For NC(=O)N1c2ccccc2CC(=O)c2ccccc21, which viability (% of control) is on record?
Its viability (% of control) is 112%.

Which viability (% of control) does the source give for CC(=O)[C@H]1CC[C@H]2[C@@H]3CCC4=CC(=O)CC[C@]4(C)[C@H]3CC[C@]12C here?
The viability (% of control) was 79.9%.

With Cc1onc(-c2ccccc2Cl)c1C(=O)N[C@@H]1C(=O)N2[C@@H]1SC(C)(C)[C@@H]2C(=O)O as the compound, how does the viability (% of control) read?
The viability (% of control) was 97.4%.

Which viability (% of control) does the source give for Cc1cccc(Nc2ccncc2S(=O)(=O)NC(=O)NC(C)C)c1 here?
Its viability (% of control) is 107%.

For CCn1cc(C(=O)O)c(=O)c2cc(F)c(N3CCN(C)CC3)cc21, which viability (% of control) is on record?
The viability (% of control) was 97.9%.

Which viability (% of control) does the source give for CCCc1nc(C)c2c(=O)[nH]c(-c3cc(S(=O)(=O)N4CCN(CC)CC4)ccc3OCC)nn12 here?
The viability (% of control) was 4.45%.

For O[C@@H](CNC[C@H](O)[C@H]1CCc2cc(F)ccc2O1)[C@@H]1CCc2cc(F)ccc2O1, which viability (% of control) is on record?
Its viability (% of control) is 2.75%.

With CN1CCN(c2c(F)cc3c(=O)c(C(=O)O)cn(CCF)c3c2F)CC1 as the compound, how does the viability (% of control) read?
The viability (% of control) was 98.4%.

With CS(=O)(=O)c1ccc([C@@H](O)[C@@H](CO)NC(=O)C(Cl)Cl)cc1 as the compound, how does the viability (% of control) read?
Its viability (% of control) is 86.4%.

For N[C@@H](Cc1ccc(O)c(O)c1)C(=O)O, which viability (% of control) is on record?
The viability (% of control) was 93.8%.

Which viability (% of control) does the source give for CC(C)NCC(O)c1ccc(NS(C)(=O)=O)cc1 (stereo not given) here?
Its viability (% of control) is 120%.

Which viability (% of control) does the source give for CNNCc1ccc(C(=O)NC(C)C)cc1 here?
Its viability (% of control) is 78.4%.

For CC(=O)CC(c1ccccc1)c1c(O)c2ccccc2oc1=O (stereo not given), which viability (% of control) is on record?
The viability (% of control) was 60.3%.

Which viability (% of control) does the source give for O=C(O)c1cc(=O)[nH]c(=O)[nH]1 here?
The viability (% of control) was 128%.

Which viability (% of control) does the source give for O=c1cc(O)c(Cl)c[nH]1 here?
Its viability (% of control) is 39.2%.

With COc1ccc(C(=O)CC(=O)c2ccc(C(C)(C)C)cc2)cc1 as the compound, how does the viability (% of control) read?
Its viability (% of control) is 5.54%.

Which viability (% of control) does the source give for CCN(CC)CC#CCOC(=O)C(O)(c1ccccc1)C1CCCCC1 (stereo not given) here?
Its viability (% of control) is 104%.

Which viability (% of control) does the source give for CN(CCOc1ccc(CC2SC(=O)NC2=O)cc1)c1ccccn1 (stereo not given) here?
Its viability (% of control) is 107%.

With C[C@@H]1C[C@H]2[C@@H]3CCC4=CC(=O)C=C[C@]4(C)[C@@]3(Cl)[C@@H](O)C[C@]2(C)[C@@]1(OC(=O)c1ccco1)C(=O)CCl as the compound, how does the viability (% of control) read?
The viability (% of control) was 6.87%.

With COCCCOc1cc(C[C@@H](C[C@H](N)[C@@H](O)C[C@H](C(=O)NCC(C)(C)C(N)=O)C(C)C)C(C)C)ccc1OC as the compound, how does the viability (% of control) read?
The viability (% of control) was 113%.

With CC(C)(C)C(=O)OCOP(=O)(COCCn1cnc2c(N)ncnc21)OCOC(=O)C(C)(C)C as the compound, how does the viability (% of control) read?
The viability (% of control) was 2.56%.

For NC(=O)c1cccnc1, which viability (% of control) is on record?
Its viability (% of control) is 101%.

For O=S(=O)(c1cccc2cnccc12)N1CCCNCC1, which viability (% of control) is on record?
Its viability (% of control) is 94.6%.

For Oc1c(Cl)cc(Cl)c2cccnc12, which viability (% of control) is on record?
The viability (% of control) was 9.09%.
